# Measurements from PubChem BioAssay (EPA / NIEHS).
# Several values for one entry are separate records, joined by “and”; a condition that tells them apart may be missing. Equal entries are not always repeated. Results filed as inconclusive are left out. The source holds several records for some structures; these can differ, active in one and inactive in another. Activity calls are given as the source filed them. The calls were made as follows, unless noted: active = hit-call score of the fitted dose curve at least 0.9, where 1 is the maximum; inactive = score below 0.9.
# Key:
# [1] = ATG_PBREM_CIS: Attagene CIS-FACTORIAL HepG2 Assay for human Phenobarbital-responsive Enhancer Module (PBREM) (AID 2282955); details: HepG2 PBREM cis-reporter, Attagene multiplexed transcription; actives raise or lower the signal
# Outline: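 After a 24 h incubation with test chemical, transfected HepG2 cells yield total RNA; reporter-specific RT-PCR products are fluorescently labelled, HpaI-digested and resolved by capillary electrophoresis against ROX size standards.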
# [2] = biological target: Paired box protein Pax-6 (Homo sapiens) (UniProt P26367); experiment: ATG_Pax6_CIS: Attagene CIS-FACTORIAL HepG2 Assay for human Paired Box 6 (PAX6) (AID 2282956); details: HepG2 CIS-FACTORIAL PAX6 reporter transcription, RNA readout; actives raise or lower the signal
# Paired box protein Pax-6 (Homo sapiens), sequence (P26367 whole entry, looked up): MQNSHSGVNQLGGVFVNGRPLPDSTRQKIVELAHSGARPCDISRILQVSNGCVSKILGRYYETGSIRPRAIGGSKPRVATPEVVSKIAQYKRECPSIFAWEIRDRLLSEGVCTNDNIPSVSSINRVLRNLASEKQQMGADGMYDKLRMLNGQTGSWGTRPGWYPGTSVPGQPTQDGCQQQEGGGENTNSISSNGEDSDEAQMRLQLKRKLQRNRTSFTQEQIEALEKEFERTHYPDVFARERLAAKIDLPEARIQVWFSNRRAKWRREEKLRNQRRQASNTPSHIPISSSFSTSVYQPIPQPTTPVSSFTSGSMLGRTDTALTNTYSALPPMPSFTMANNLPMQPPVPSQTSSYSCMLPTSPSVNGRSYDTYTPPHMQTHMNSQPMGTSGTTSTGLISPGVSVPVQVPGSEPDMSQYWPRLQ
# Outline: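 DMSO-referenced bidirectional fits of reporter mRNA fluorescence; HepG2 with transient cis-promoter MRTUs, 24 h post-dose, RT-PCR plus capillary electrophoresis detection.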
# [3] = ATG_PXRE_CIS: Attagene CIS-FACTORIAL HepG2 Assay for human Pregnane X Receptor Element (PXRE) (AID 2282957); details: HepG2 Attagene CIS-FACTORIAL PXRE reporter, mRNA; actives raise or lower the signal
# Outline: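 Using HepG2 transfected with multiple reporter transcription units, endogenous factor-driven transcription was scored as reporter mRNA after 24 h exposure.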
# [4] = ATG_PPRE_CIS: Attagene CIS-FACTORIAL HepG2 Assay for human Peroxisome Proliferator-activated Response Element (PPRE) (AID 2282958); details: HepG2 PPRE cis-element reporter, Attagene transcription factor profiling; actives raise or lower the signal
# Outline: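 Multiplexed reporter transcription units under cis-regulatory promoters were transfected into HepG2 cells to capture endogenous factor activity. A 24 h incubation preceded RNA isolation and fluorescent RT-PCR fragment analysis.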
# [5] = ATG_RORE_CIS: Attagene CIS-FACTORIAL HepG2 Assay for human RAR-related Orphan Receptor Element (RORE) (AID 2282959); details: HepG2 Attagene cis-factorial RORE reporter, mRNA; actives raise or lower the signal
# Outline: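 Fluorescence intensity of reporter-specific cDNA fragments, separated by capillary electrophoresis, gives the signal. Source: HepG2 liver cells transiently transfected with cis-element reporters and exposed 24 h; DMSO-normalized bidirectional fit.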
# [6] = ATG_Sox_CIS: Attagene CIS-FACTORIAL HepG2 Assay for human SRY-box transcription factor (SOX) (AID 2282960); details: HepG2 Attagene cis-factorial SOX reporter, mRNA; actives raise or lower the signal
# Outline: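 After 24 h of chemical treatment, transfected HepG2 reporter cells are lysed for total RNA. Transcript levels come from RT-PCR with labelled primer extension and capillary electrophoresis, analysed bidirectionally versus DMSO.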
# [7] = biological target: Transcription factor Sp1 (Homo sapiens) (UniProt P08047); experiment: ATG_Sp1_CIS: Attagene CIS-FACTORIAL HepG2 Assay for human Specificity Protein 1 (Sp1) (AID 2282961); details: HepG2 Sp1 cis-reporter transcription, actives raise or lower the signal
# Transcription factor Sp1 (Homo sapiens), sequence (P08047 whole entry, looked up): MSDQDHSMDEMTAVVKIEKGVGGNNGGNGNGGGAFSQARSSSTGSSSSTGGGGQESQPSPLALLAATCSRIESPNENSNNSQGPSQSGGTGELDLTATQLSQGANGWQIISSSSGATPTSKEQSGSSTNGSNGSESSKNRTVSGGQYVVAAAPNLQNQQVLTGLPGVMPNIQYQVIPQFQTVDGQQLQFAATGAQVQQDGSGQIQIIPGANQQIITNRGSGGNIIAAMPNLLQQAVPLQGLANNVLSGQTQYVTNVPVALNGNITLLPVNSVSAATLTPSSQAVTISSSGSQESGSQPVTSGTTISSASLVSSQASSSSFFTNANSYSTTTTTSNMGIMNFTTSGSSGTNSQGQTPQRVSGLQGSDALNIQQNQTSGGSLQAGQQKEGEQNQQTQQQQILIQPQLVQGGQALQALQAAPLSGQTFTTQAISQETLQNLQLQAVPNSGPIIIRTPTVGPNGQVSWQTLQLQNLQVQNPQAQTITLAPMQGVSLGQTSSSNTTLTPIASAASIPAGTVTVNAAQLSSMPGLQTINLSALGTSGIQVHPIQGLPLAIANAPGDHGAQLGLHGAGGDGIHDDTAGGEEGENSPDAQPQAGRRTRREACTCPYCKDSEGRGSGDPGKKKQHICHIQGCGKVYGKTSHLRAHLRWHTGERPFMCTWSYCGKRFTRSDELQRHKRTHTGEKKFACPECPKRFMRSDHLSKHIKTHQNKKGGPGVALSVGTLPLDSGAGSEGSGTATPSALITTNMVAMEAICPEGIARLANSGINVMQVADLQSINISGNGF
# Outline: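 Sp1-driven reporter mRNA, read as capillary electrophoresis fluorescence after RT-PCR, in transiently transfected HepG2 cells dosed for 24 h; signal change in either direction relative to DMSO.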
# [8] = ATG_SREBP_CIS: Attagene CIS-FACTORIAL HepG2 Assay for human Sterol Regulatory Element Binding (SREBP) (AID 2282962); details: HepG2 Attagene cis-factorial SREBP reporter, mRNA; actives raise or lower the signal
# Outline: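 In this cis-format assay, HepG2 liver cells express reporters controlled by promoter elements responsive to native transcription factors. Exposure lasts 24 h; reporter mRNA fluorescence from capillary electrophoresis gives the signal, fitted bidirectionally against DMSO.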
# [9] = biological target: Signal transducer and activator of transcription 3 (Homo sapiens) (UniProt P40763); experiment: ATG_STAT3_CIS: Attagene CIS-FACTORIAL HepG2 Assay for human Signal Transducer and Activator of Transcription 3 (STAT3) (AID 2282963); details: HepG2, Attagene cis-factorial STAT3 reporter transcription; actives raise or lower the signal
# Signal transducer and activator of transcription 3 (Homo sapiens), sequence (P40763 whole entry, looked up): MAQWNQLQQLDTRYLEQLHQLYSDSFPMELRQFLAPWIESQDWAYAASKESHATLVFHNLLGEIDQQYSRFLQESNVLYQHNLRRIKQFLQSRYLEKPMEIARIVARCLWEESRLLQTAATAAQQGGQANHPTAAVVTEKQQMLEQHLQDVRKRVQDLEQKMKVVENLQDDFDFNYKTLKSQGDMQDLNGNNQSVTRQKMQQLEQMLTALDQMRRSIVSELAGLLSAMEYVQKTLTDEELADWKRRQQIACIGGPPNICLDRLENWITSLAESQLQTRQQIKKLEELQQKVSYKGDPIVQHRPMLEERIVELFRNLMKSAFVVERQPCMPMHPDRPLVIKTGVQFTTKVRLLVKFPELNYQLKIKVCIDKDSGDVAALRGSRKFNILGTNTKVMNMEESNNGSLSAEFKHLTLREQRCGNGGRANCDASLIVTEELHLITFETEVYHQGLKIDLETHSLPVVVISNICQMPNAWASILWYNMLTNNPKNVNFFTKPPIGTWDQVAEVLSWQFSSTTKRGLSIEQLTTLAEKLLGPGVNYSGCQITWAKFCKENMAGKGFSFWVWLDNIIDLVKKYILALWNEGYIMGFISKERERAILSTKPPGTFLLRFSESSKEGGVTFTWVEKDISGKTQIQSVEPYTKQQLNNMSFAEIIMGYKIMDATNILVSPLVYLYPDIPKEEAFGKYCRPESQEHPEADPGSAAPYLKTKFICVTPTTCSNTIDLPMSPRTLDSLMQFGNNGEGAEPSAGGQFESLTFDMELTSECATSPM
# Outline: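 Uses human liver HepG2 transiently carrying cis-regulated reporter transcription units. Following 24 h dosing, reporter mRNA induction was detected by RT-PCR and capillary electrophoresis, analysed bidirectionally versus DMSO.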
# [10] = ATG_TA_CIS: Attagene CIS-FACTORIAL HepG2 Assay for human TA Basal Promoter (AID 2282964); details: HepG2 Attagene CIS-factorial TA basal promoter reporter; actives raise or lower the signal
# Outline: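 HepG2 cells transiently transfected with multiple reporter units under cis promoter elements, reporting endogenous transcription factor activity; this endpoint tracks the TA basal promoter as background control. Reporter mRNA after 24 h dosing measured by RT-PCR/capillary electrophoresis; bidirectional fits versus DMSO.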
# [11] = ATG_TCF_b_cat_CIS: Attagene CIS-FACTORIAL HepG2 Assay for human T-Cell-Factor with beta-catenin (TCF/b-cat) (AID 2282965); details: HepG2 TCF/beta-catenin cis-reporter transcription, actives raise or lower the signal
# Outline: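 In this cis-format system, transfected HepG2 cells report endogenous transcription factor activity. Readout after 24 h exposure is reporter transcript abundance from RT-PCR and capillary electrophoresis, analysed for gain or loss of signal versus DMSO.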
# [12] = ATG_TAL_CIS: Attagene CIS-FACTORIAL HepG2 Assay for human TAL Basal Promoter (AID 2282966); details: HepG2 Attagene cis-factorial TAL promoter reporter; actives raise or lower the signal;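 also: background control endpoint measuring basal TAL promoter reporter mRNA not a specific factor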
# Outline: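 After 24 hours of chemical exposure, transfected HepG2 cells yielded RNA that was converted to 6-FAM-labelled, HpaI-digested reporter fragments for capillary electrophoresis. Values derive from bidirectional fitting against DMSO controls.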
# [13] = ATG_TGFb_CIS: Attagene CIS-FACTORIAL HepG2 Assay for human Transforming Growth Factor (TGF) (AID 2282967); details: HepG2 Attagene CIS TGFb reporter, mRNA transcription; actives raise or lower the signal
# Outline: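 HepG2 cells transiently transfected with cis-promoter-driven multiple reporter units measure endogenous TF activity; reporter mRNA quantified at 24 h by RT-PCR, FAM labeling, HpaI digestion and capillary electrophoresis. Bidirectional fit vs DMSO.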
# [14] = ATG_VDRE_CIS: Attagene CIS-FACTORIAL HepG2 Assay for human Vitamin D Receptor Element (VDRE) (AID 2282968); details: HepG2 VDRE cis-reporter transcription, actives raise or lower the signal
# Outline: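 Transfected HepG2 reporter cells, chemical treatment 24 h. RNA isolated, cDNA amplified with reporter-specific primers, products analysed by capillary electrophoresis. Endpoint fitted in both directions versus DMSO.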
# [15] = biological target: Nuclear receptor subfamily 1 group I member 3 (Homo sapiens) (UniProt Q14994); experiment: ATG_CAR_TRANS: Attagene TRANS-FACTORIAL HepG2 Assay for human Constitutive Androstane Receptor (CAR) (AID 2282969; active = hit-call score of the fitted dose curve at least 0.9, where 1 is the maximum;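 also: activators raise reporter mRNA above DMSO so AC50 marks induction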); details: HepG2 Attagene TRANS-FACTORIAL CAR reporter
# Nuclear receptor subfamily 1 group I member 3 (Homo sapiens), sequence (Q14994 whole entry, looked up, the tested form may be a part): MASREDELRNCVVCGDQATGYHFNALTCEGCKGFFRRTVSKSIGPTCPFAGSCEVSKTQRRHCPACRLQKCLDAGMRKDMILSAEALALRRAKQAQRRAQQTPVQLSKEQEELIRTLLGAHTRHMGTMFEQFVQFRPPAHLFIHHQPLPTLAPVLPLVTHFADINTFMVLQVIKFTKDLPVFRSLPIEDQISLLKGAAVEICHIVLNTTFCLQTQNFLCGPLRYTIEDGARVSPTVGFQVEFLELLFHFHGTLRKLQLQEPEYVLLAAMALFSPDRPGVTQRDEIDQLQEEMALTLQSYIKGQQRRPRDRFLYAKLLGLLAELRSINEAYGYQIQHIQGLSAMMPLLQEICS
# Outline: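 Steps: transient transfection of HepG2 with multiple GAL4-UAS reporter units; 24 h compound incubation; RNA isolation, RT-PCR, 6-FAM primer extension, HpaI digest; capillary electrophoresis. Gain-of-signal relative to DMSO negative control.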
# [16] = biological target: Estrogen receptor (Homo sapiens) (UniProt P03372); experiment: ATG_ERa_TRANS: Attagene TRANS-FACTORIAL HepG2 Assay for human Estrogen Receptor alpha (ERa) (AID 2282970; active = hit-call score of the fitted dose curve at least 0.9, where 1 is the maximum); details: HepG2 Attagene TRANS ERa GAL4 reporter, mRNA
# Estrogen receptor (Homo sapiens), sequence (P03372 whole entry, looked up, the tested form may be a part): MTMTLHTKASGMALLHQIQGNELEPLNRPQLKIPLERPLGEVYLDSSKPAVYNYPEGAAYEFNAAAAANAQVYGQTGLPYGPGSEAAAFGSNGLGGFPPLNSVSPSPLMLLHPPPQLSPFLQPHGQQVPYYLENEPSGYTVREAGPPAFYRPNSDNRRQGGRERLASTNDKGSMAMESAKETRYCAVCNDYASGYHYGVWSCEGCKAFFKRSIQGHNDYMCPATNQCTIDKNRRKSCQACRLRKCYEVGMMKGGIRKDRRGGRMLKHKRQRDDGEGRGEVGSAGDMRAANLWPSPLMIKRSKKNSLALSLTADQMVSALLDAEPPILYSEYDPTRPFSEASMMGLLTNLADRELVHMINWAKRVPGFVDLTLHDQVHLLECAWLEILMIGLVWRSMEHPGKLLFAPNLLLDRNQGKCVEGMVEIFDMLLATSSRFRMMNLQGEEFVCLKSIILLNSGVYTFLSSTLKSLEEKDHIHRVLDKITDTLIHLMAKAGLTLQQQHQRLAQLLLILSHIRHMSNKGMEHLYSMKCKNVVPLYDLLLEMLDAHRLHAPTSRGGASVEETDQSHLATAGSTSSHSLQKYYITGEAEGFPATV
# Outline: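 Liver-derived HepG2 cells expressing chimeric nuclear receptor-Gal4 proteins from transient transfection were exposed for 24 hours. Gain of reporter mRNA signal versus DMSO, read by capillary electrophoresis of FAM-labelled PCR products, was recorded.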
# [17] = biological target: Steroid hormone receptor ERR1 (Homo sapiens) (UniProt P11474); experiment: ATG_ERRa_TRANS: Attagene TRANS-FACTORIAL HepG2 Assay for human Estrogen-Related Receptor alpha (ERRa) (AID 2282971; active = hit-call score of the fitted dose curve at least 0.9, where 1 is the maximum); details: HepG2 Attagene TRANS reporter, ERRa transactivation
# Steroid hormone receptor ERR1 (Homo sapiens), sequence (P11474 whole entry, looked up, the tested form may be a part): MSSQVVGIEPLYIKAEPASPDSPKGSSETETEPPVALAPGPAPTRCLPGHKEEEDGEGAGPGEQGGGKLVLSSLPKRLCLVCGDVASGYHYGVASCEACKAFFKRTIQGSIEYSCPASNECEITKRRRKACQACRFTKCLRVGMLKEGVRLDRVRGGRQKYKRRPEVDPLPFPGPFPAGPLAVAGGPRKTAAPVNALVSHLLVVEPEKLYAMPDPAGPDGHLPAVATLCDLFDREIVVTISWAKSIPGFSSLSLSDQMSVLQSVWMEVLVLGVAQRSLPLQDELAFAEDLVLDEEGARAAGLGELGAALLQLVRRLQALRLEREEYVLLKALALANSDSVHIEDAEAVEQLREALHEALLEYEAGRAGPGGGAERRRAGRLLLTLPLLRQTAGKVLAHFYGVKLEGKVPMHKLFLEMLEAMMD
# Outline: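 Reporter transcript induction was quantified by RT-PCR and capillary electrophoresis of FAM-labelled, HpaI-cut products after 24 h treatment of HepG2 cells carrying transiently transfected GAL4-UAS reporter units and an exogenous ERRa-Gal4 fusion; activity scored as increase over DMSO.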
# [18] = biological target: X-box-binding protein 1 (Homo sapiens) (UniProt P17861); experiment: ATG_Xbp1_CIS: Attagene CIS-FACTORIAL HepG2 Assay for human X-box Binding Protein 1 (XBP1) (AID 2282972); details: HepG2 XBP1 cis-element reporter, Attagene multiplex; actives raise or lower the signal
# X-box-binding protein 1 (Homo sapiens), sequence (P17861 whole entry, looked up): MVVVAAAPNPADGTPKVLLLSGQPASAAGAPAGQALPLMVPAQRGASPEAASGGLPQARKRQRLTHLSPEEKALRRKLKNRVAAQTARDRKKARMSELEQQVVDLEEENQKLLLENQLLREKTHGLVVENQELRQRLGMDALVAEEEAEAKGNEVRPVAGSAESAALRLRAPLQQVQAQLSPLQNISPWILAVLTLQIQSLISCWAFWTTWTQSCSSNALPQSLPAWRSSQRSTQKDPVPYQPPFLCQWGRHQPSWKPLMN
# Outline: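 Changes in reporter transcript abundance, read by RT-PCR and capillary electrophoresis, reflect endogenous transcription factor activity. Transfected HepG2 cells received compound for 24 hours; DMSO defined baseline for bidirectional analysis.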
# [19] = ATG_GAL4_TRANS: Attagene TRANS-FACTORIAL HepG2 Assay for GAL4 (Internal Marker) (AID 2282976; active = hit-call score of the fitted dose curve at least 0.9, where 1 is the maximum); details: HepG2 Attagene TRANS GAL4 internal marker reporter
# Outline: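 First, HepG2 cells were transfected with reporter units under GAL4-UAS control. Next, they were treated with chemical for 24 h. Finally, RNA was reverse-transcribed, PCR-amplified, FAM-labelled and resolved by capillary electrophoresis, with induction scored against DMSO.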
# [20] = ATG_M_19_TRANS: Attagene TRANS-FACTORIAL HepG2 Assay for M19 Transcription Factor (Internal Marker) (AID 2282974; active = hit-call score of the fitted dose curve at least 0.9, where 1 is the maximum); details: HepG2 Attagene TRANS-FACTORIAL M19 internal marker reporter
# Outline: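 Measured here: internal-marker reporter transcript from HepG2 cells transfected with MRTUs, harvested at 24 h. cDNA PCR products were 6-FAM labelled by primer extension, cut with HpaI for 2 h at 37 C, and resolved by CE.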
smiles,measurement,setting,value
CCCCC[C@H](O)CC(=O)CCc1ccc(O)c(OC)c1,outcome,[1],inactive
same,outcome,[2],inactive
same,AC50,[3],18.1 µM (active)
same,outcome,[4],inactive
same,outcome,[5],inactive
same,outcome,[6],inactive
same,AC50,[7],166 µM (active)
same,outcome,[8],inactive
same,outcome,[9],inactive
same,outcome,[10],inactive
same,outcome,[11],inactive
same,outcome,[12],inactive
same,outcome,[13],inactive
same,AC50,[14],27.7 µM (active)
same,outcome,[15],inactive
same,outcome,[16],inactive
same,outcome,[17],inactive
same,outcome,[18],inactive
same,outcome,[19],inactive
Cc1ccc(S(=O)(=O)O)c(C)c1,outcome,[1],inactive
same,outcome,[2],inactive
same,AC50,[3],27.3 µM (active)
same,outcome,[3],inactive
same,outcome,[4],inactive
same,outcome,[6],inactive
same,outcome,[7],inactive
same,outcome,[8],inactive
same,outcome,[9],inactive
same,outcome,[10],inactive
same,outcome,[11],inactive
same,outcome,[12],inactive
same,outcome,[13],inactive
same,outcome,[14],inactive
same,outcome,[15],inactive
same,outcome,[16],inactive
same,outcome,[17],inactive
same,outcome,[18],inactive
same,outcome,[20],inactive
same,outcome,[19],inactive
CCC(=C(c1ccc(O)cc1)c1ccc(OCCN(C)C)cc1)c1ccccc1,AC50,[1],7.1 µM (active) and 11.2 µM (active)
same,outcome,[1],inactive
same,AC50,[2],7.1 µM (active) and 9.41 µM (active)
same,outcome,[2],inactive
same,AC50,[3],1.05 µM (active) [middle of 4 runs]
same,outcome,[4],inactive
same,AC50,[6],7.1 µM (active) and 11.3 µM (active)
same,outcome,[6],inactive
same,AC50,[7],13.4 µM (active)
same,outcome,[7],inactive
same,AC50,[8],3.6 µM (active)
same,outcome,[8],inactive
same,outcome,[9],inactive
same,AC50,[10],10 µM (active)
same,outcome,[10],inactive
same,AC50,[11],3.39 µM (active)
same,outcome,[11],inactive
same,AC50,[12],10.4 µM (active)
same,outcome,[12],inactive
same,outcome,[13],inactive
same,AC50,[14],3.53 µM (active) and 7.1 µM (active) and 2.37 µM (active)
same,outcome,[14],inactive
same,outcome,[15],inactive
same,outcome,[17],inactive
same,AC50,[18],11.2 µM (active) and 2.37 µM (active)
same,outcome,[18],inactive
same,outcome,[20],inactive
same,outcome,[19],inactive
COc1cc(CCC(=O)CC(=O)CCc2ccc(O)c(OC)c2)ccc1O,outcome,[1],inactive
same,outcome,[2],inactive
same,AC50,[3],8.44 µM (active)
same,outcome,[4],inactive
same,outcome,[5],inactive
same,outcome,[6],inactive
same,outcome,[7],inactive
same,outcome,[8],inactive
same,outcome,[9],inactive
same,outcome,[10],inactive
same,outcome,[11],inactive
same,outcome,[12],inactive
same,outcome,[13],inactive
same,AC50,[14],13.7 µM (active)
same,outcome,[15],inactive
same,outcome,[16],inactive
same,outcome,[18],inactive
same,outcome,[20],inactive
CC#C[C@]1(O)CC[C@H]2[C@@H]3CCC4=CC(=O)CCC4=C3[C@@H](c3ccc(N(C)C)cc3)C[C@@]21C,AC50,[1],11.5 µM (active) and 4.77 µM (active) and 13 µM (active)
same,outcome,[1],inactive
same,AC50,[2],11.6 µM (active) [middle of 4 runs]
same,AC50,[3],1.03 µM (active) [middle of 4 runs]
same,AC50,[5],6.68 µM (active) [middle of 4 runs]
same,outcome,[6],inactive
same,AC50,[7],122 µM (active) and 27.5 µM (active)
same,outcome,[7],inactive
same,AC50,[8],23.9 µM (active) and 91.2 µM (active) and 31.7 µM (active)
same,outcome,[8],inactive
same,outcome,[9],inactive
same,AC50,[10],9.11 µM (active) and 8.72 µM (active) and 27.2 µM (active)
same,outcome,[10],inactive
same,AC50,[11],11.3 µM (active) and 26.2 µM (active)
same,AC50,[12],14.7 µM (active)
same,outcome,[12],inactive
same,AC50,[13],8.06 µM (active) and 26.5 µM (active)
same,outcome,[13],inactive
same,outcome,[16],inactive
same,AC50,[18],35.7 µM (active) [middle of 4 runs]
same,outcome,[20],inactive
